# According to PubChem BioAssay AID651597 (National Center for Advancing Translational Sciences (NCATS), 2012):
# Screen size: about 1,100 compounds; about 390 (35%) were called active. Roughly 30% stayed inconclusive and do not appear here. Calls come from the whole dose curve; as a rule, active = well fitted inhibition curve with a large enough effect; inconclusive = small, poorly fitted or top-dose-only effect; inactive = flat fitted curve, though single readings scatter. The list shows a part of the results. Entries that show only a call come without a potency.
# Biological target: Luciferin 4-monooxygenase (Photinus pyralis) (UniProt P08659)
# Assay: qHTS of Nrf2 Activators: Hit Validation in Secondary FLuc Assay; note: nearly all actives have a fitted effect of over 65% in size
# Conditions: firefly luciferase inhibition counter-screen, luminescence; series mostly up to 57.5 µM
# Method in brief: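 Purified firefly luciferase is tested for inhibition by compounds in the presence of its substrates, ATP and D-luciferin, each at Km. Inhibition marks likely false positives arising from reporter-enzyme stabilization.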
# Potency is the fitted concentration of half-maximal effect.
row,SMILES,Potency
1,COc1ccc(/C(N)=N/OC(=O)c2cccc([N+](=O)[O-])c2)cc1,1.51 µM (active)
2,N/C(=N\OC(=O)c1cc(Cl)ccc1Cl)c1cccnc1,4.78 µM (active)
3,CC(=O)COc1ccc2c(c1C)O/C(=C\c1ccco1)C2=O,0.601 µM (active)
4,O=C(CSc1nccc(-c2cccs2)n1)Nc1cccc(Cl)c1Cl,inactive
5,Oc1ccccc1C=NN=Cc1c(O)ccc2ccccc12,3.01 µM (active)
6,COC(=O)c1ccccc1NC(=O)c1cccs1,inactive
7,Cc1nnc2n1N=CC=C(c1ccccc1)S2,inactive
8,CSc1nc2sc3c(c2c(=O)n1C)CCC(C)C3 (centres undefined),6.01 µM (active)
9,COc1ccc(C(C)=O)cc1OCc1ccccc1,inactive
10,O=C(Nc1ccc(Cl)cn1)c1cnn2cccnc12,2.39 µM (active)
11,Brc1cc(Br)c2nc(-c3cccs3)ccc2c1,3.01 µM (active)
12,[O-][n+]1onc2c3ccnnc3ccc21,inactive
13,O=C(/C=C/c1ccco1)Nc1cccc(S(=O)(=O)N2CCOCC2)c1,13.5 µM (active)
14,COC(=O)[C@@H]1Cc2c([nH]c3ccccc23)C(C)(C)N1C(=O)CCl,inactive
15,O=[N+]([O-])c1ccc(/C=[N+](\[O-])[C@@H]2CCCC[C@@H]2/[N+]([O-])=C/c2ccc([N+](=O)[O-])o2)o1,inactive
16,Nc1ccc(S(=O)(=O)Nc2nccc(/C=C/c3cccc(Br)c3)n2)cc1,inactive
17,Cn1c(NC(=O)/C=C/c2ccccc2)cc(=O)n(C)c1=O,8.49 µM (active)

row,SMILES,Potency
1,COC(=O)C1=C(C)N(c2ccc(Br)cc2)C(=O)/C1=C\c1ccco1,inactive
2,Cc1cc(C)c(-n2c(SCCS(=O)(=O)c3ccc(F)cc3)n[nH]c2=O)c(C)c1,inactive
3,COc1ccc([N+](=O)[O-])cc1C1NN=C(c2ccccc2O)S1 (centres undefined),8.49 µM (active)
4,O=Cc1c(Sc2ccccn2)nc2ccccn2c1=O,inactive
5,CC(C)Cc1cc(-c2ccco2)c(C#N)c(N)n1,inactive
6,O=C(/C=C/c1ccco1)Nc1ccc(Cl)c(-c2nc3cc(Cl)ccc3o2)c1,10.7 µM (active)
7,Cc1ccc(-c2nc(NCc3ccco3)c3ccccc3n2)cc1,10.7 µM (active)
8,Cc1ccc(Sc2cnn(-c3ccccc3)c(=O)c2Cl)cc1,inactive
9,O=C1Nc2cccnc2N(C(=O)CCl)c2ccccc21,inactive
10,O=C(O)c1ccc(/C=C2\COc3ccccc3C2=O)cc1,9.53 µM (active)
11,O=[N+]([O-])c1cnccc1-n1nnc2ccccc21,inactive
12,O=[N+]([O-])c1cc(Cl)cc2c1nc(NCCO)c1ccccc12,inactive
13,O=c1oc2ccc(Br)cc2cc1-c1nc2ccccc2o1,inactive
14,COC(=O)[C@@]1(Sc2ccc(C)cc2)CC(=O)N(C(=O)/C=C/c2ccccc2)[C@@H]1c1ccccc1,inactive
15,COC(=O)c1ccccc1NC(=O)/C=C/c1ccco1,8.49 µM (active)
16,Brc1ccccc1C1N=C(c2ccccc2)NO1 (centres undefined),1.35 µM (active)
17,c1ccc(-c2nnc(-c3ccccc3)o2)cc1,1.9 µM (active)
